Source: PubChem BioAssay (EPA / NIEHS)
The source made the active and inactive calls. How the source made its calls: active means hit-call score of the fitted dose curve at least 0.9, where 1 is the maximum; inactive means score below 0.9.

Legend:
[1] = BSK_hDFCGF_SRB: Viability Assessment in the BioMAP Diversity Plus: hDFCGF Assay (AID 2283061); conditions: primary human foreskin fibroblasts;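 further: cells exposed to compound for 24 h before the read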
Summary of the method: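 Viability was read as total protein: after 10% TCA fixation, wells were stained with 0.1% sulforhodamine B and read at 560 nm. Primary human foreskin fibroblasts were dosed for 24 h, with bidirectional fitting versus DMSO.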

[2] = read-out: TIMP metallopeptidase inhibitor 1 (TIMP1), TIMP1 (gene 7076); assay: BSK_hDFCGF_TIMP1: BioMAP Diversity Plus: hDFCGF Assay for TIMP metallopeptidase inhibitor 1 (TIMP1) Biomarker Activity (AID 2283062); conditions: primary human foreskin fibroblasts; actives raise or lower the signal
Summary of the method: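 TIMP-1 measured by ELISA 24 h after chemical dosing of primary human skin fibroblasts, with gain or loss fitted relative to DMSO. Parallel SRB staining (560 nm) monitored overt cytotoxicity.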

[3] = read-out: Monokine induced gamma interferon (MIG), CXCL9 (gene 4283); assay: BSK_hDFCGF_MIG: BioMAP Diversity Plus: hDFCGF Assay for Monokine induced gamma interferon (MIG) Biomarker Activity (AID 2283063); conditions: primary human foreskin fibroblasts; actives raise or lower the signal
Summary of the method: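 Human primary foreskin fibroblasts in the hDFCGF system, exposed to test chemical for 24 h; MIG measured by ELISA. Bidirectional curve fitting against DMSO negative control as activity baseline.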

[4] = read-out: Vascular cell adhesion molecule 1 (VCAM1), VCAM1 (gene 7412); assay: BSK_hDFCGF_VCAM1: BioMAP Diversity Plus: hDFCGF Assay for Vascular cell adhesion molecule 1 (VCAM1) Biomarker Activity (AID 2283065); conditions: primary human foreskin fibroblasts; actives raise or lower the signal;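 on AC50: VCAM-1 protein level quantified by ELISA after 24 h chemical exposure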
Summary of the method: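 ELISA readout of VCAM-1 on human dermal fibroblast primary cultures, 24 h after chemical exposure. Gain or loss of signal fitted in both directions against DMSO baseline.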

[5] = read-out: Plasminogen activator inhibitor-1 (PAI1), SERPINE1 (gene 5054); assay: BSK_hDFCGF_PAI1: BioMAP Diversity Plus: hDFCGF Assay for Plasminogen activator inhibitor-1 (PAI1) Biomarker Activity (AID 2283066); conditions: primary human foreskin fibroblasts; actives raise or lower the signal
Summary of the method: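 Human skin fibroblast cultures receive chemical for 24 h before PAI-1 is measured by ELISA; signal changes are fitted bidirectionally against DMSO-treated wells.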

[6] = read-out: Intercellular Adhesion Molecule 1 (ICAM1), ICAM1 (gene 3383); assay: BSK_KF3CT_ICAM1: BioMAP Diversity Plus: KF3CT Assay for Intercellular Adhesion Molecule 1 (ICAM1) Biomarker Activity (AID 2283067); conditions: primary human keratinocytes with fibroblasts; actives raise or lower the signal
Summary of the method: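 Cell-surface ICAM-1 was measured by ELISA 24 h after dosing primary human skin keratinocytes co-cultured with fibroblasts. Parallel SRB staining tracked overt cytotoxicity. Gain or loss of signal was fitted relative to DMSO.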

[7] = read-out: Interferon-gamma inducible Protein 10 (IP10), CXCL10 (gene 3627); assay: BSK_KF3CT_IP10: BioMAP Diversity Plus: KF3CT Assay for Interferon-gamma inducible Protein 10 (IP10) Biomarker Activity (AID 2283068); conditions: primary human keratinocytes with fibroblasts; actives raise or lower the signal
Summary of the method: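 KF3CT co-culture (keratinocytes + foreskin fibroblasts), 24 h compound, IP-10 by ELISA; bidirectional fit vs DMSO baseline.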

[8] = BSK_KF3CT_SRB: Viability Assessment in the BioMAP Diversity Plus: KF3CT Assay (AID 2283069); conditions: primary human keratinocytes with fibroblasts;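 further: total protein by sulforhodamine B staining as a cytotoxicity measure; read 24 h after compound addition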
Summary of the method: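 Cytotoxicity was gauged by SRB staining (0.1% SRB, 10% TCA fixation, 560 nm) of parallel cultures at 24 h. The cells were primary human skin keratinocytes co-cultured with fibroblasts, and activity was fitted in both directions against DMSO.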

[9] = read-out: Interleukin-1 alpha (IL1a), IL1A (gene 3552); assay: BSK_KF3CT_IL1a: BioMAP Diversity Plus: KF3CT Assay for Interleukin-1 alpha (IL1a) Biomarker Activity (AID 2283070); conditions: primary human keratinocytes with fibroblasts; actives raise or lower the signal
Summary of the method: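 IL-1a was detected by ELISA 24 h after chemical treatment of a co-culture of human skin keratinocytes and foreskin fibroblasts. Gain or loss of signal was fitted against the DMSO baseline.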

[10] = read-out: TIMP metallopeptidase inhibitor 2 (TIMP2), TIMP2 (gene 7077); assay: BSK_KF3CT_TIMP2: BioMAP Diversity Plus: KF3CT Assay for TIMP metallopeptidase inhibitor 2 (TIMP2) Biomarker Activity (AID 2283071); conditions: primary human keratinocytes with fibroblasts; actives raise or lower the signal
Summary of the method: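 Measurements come from ELISA detection of TIMP-2 at 24 hours in a dosed human keratinocyte and foreskin fibroblast co-culture. DMSO serves as negative control and baseline.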

[11] = read-out: Transforming growth factor beta 1 (TGFb1), TGFB1 (gene 7040); assay: BSK_KF3CT_TGFb1: BioMAP Diversity Plus: KF3CT Assay for Transforming growth factor beta 1 (TGFb1) Biomarker Activity (AID 2283072); conditions: primary human keratinocytes with fibroblasts; actives raise or lower the signal
Summary of the method: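 TGF-b1 ELISA on a 24 h dosed co-culture of human keratinocytes and foreskin fibroblasts; cytotoxicity tracked in parallel cultures by SRB staining.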

[12] = read-out: C-C motif chemokine 2 (Homo sapiens) (UniProt P13500); assay: BSK_KF3CT_MCP1: BioMAP Diversity Plus: KF3CT Assay for Monocyte Chemoattractant Protein 1 (MCP1/CCL2) Biomarker Activity (AID 2283073); conditions: primary human keratinocytes with fibroblasts; actives raise or lower the signal
Summary of the method: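 ELISA read-out of MCP-1, 24 h post-dose, in primary human skin keratinocytes co-cultured with fibroblasts. Parallel SRB staining monitors cytotoxicity; changes fitted both directions relative to DMSO.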

[13] = read-out: Matrix Metallopeptidase 9 (MMP9), MMP9 (gene 4318); assay: BSK_KF3CT_MMP9: BioMAP Diversity Plus: KF3CT Assay for Matrix Metallopeptidase 9 (MMP9) Biomarker Activity (AID 2283074); conditions: primary human keratinocytes with fibroblasts; actives raise or lower the signal;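 on AC50: MMP9 protein level quantified by ELISA in the co-culture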
Summary of the method: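 MMP-9 quantified by ELISA after 24 h chemical treatment of primary human skin keratinocyte/fibroblast co-cultures; gain or loss fitted against DMSO, with parallel SRB staining (0.1% SRB, 560 nm) for overt cytotoxicity.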

[14] = read-out: urokinase plasminogen activator (uPA), PLAU (gene 5328); assay: BSK_KF3CT_uPA: BioMAP Diversity Plus: KF3CT Assay for urokinase plasminogen activator (uPA) Biomarker Activity (AID 2283075); conditions: primary human keratinocytes with fibroblasts; actives raise or lower the signal
Summary of the method: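 ELISA read-out of uPA 24 h after dosing human skin keratinocytes co-cultured with foreskin fibroblasts. Signal change fitted both ways relative to DMSO; sulforhodamine B on parallel cultures marks overt cytotoxicity.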

CD40, CD40 (gene 958) = assay: BSK_LPS_CD40: BioMAP Diversity Plus: LPS Assay for CD40 Biomarker Activity (AID 2283076); conditions: primary human HUVEC with PBMC; actives raise or lower the signal
Summary of the method: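 In the LPS system of human endothelial cells with peripheral blood mononuclear cells, CD40 levels were read by ELISA 24 h post-treatment. Signal changes in either direction were fitted against the DMSO baseline, with parallel SRB protein staining.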

[15] = read-out: E-selectin (Homo sapiens) (UniProt P16581); assay: BSK_LPS_Eselectin: BioMAP Diversity Plus: LPS Assay for Eselectin Biomarker Activity (AID 2283077); conditions: primary human HUVEC with PBMC; actives raise or lower the signal
Summary of the method: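 E-selectin ELISA on LPS-stimulated endothelial cell/PBMC co-cultures, read 24 h post-treatment; gains and losses fitted against DMSO. Parallel SRB staining (0.1% SRB after 10% TCA fixation, 560 nm) flags overt cytotoxicity.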

[16] = read-out: Interleukin-8 (IL8), CXCL8 (gene 3576); assay: BSK_LPS_IL8: BioMAP Diversity Plus: LPS Assay for Interleukin-8 (IL8) Biomarker Activity (AID 2283078); conditions: primary human HUVEC with PBMC; actives raise or lower the signal
Summary of the method: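 ELISA read-out of IL-8 after 24 h chemical treatment of LPS-activated endothelial/PBMC human primary co-cultures. Changes either up or down relative to DMSO; overt cytotoxicity checked by sulforhodamine B staining in parallel wells.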

[17] = BSK_LPS_SRB: Viability Assessment in the BioMAP Diversity Plus: LPS Assay (AID 2283079); conditions: primary human HUVEC with PBMC;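 further: total protein by sulforhodamine B absorbance as a cytotoxicity measure; measured one day after compound addition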
Summary of the method: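 SRB viability endpoint: cells fixed with 10% TCA, stained with 0.1% SRB, read at 560 nm, 24 h post-dose. HUVEC/PBMC co-culture; signal change in either direction scored relative to DMSO.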

[18] = read-out: Interleukin-1 alpha (IL1a), IL1A (gene 3552); assay: BSK_LPS_IL1a: BioMAP Diversity Plus: LPS Assay for Interleukin-1 alpha (IL1a) Biomarker Activity (AID 2283080); conditions: primary human HUVEC with PBMC; actives raise or lower the signal
Summary of the method: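 Readout is IL-1a level by ELISA, 24 h post-dose, fitted as gain or loss relative to DMSO. System: LPS-activated human primary co-culture of vascular endothelium and peripheral blood mononuclear cells, with parallel SRB total-protein cytotoxicity.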

[19] = read-out: Matrix Metallopeptidase 1 (MMP1), MMP1 (gene 4312); assay: BSK_hDFCGF_MMP1: BioMAP Diversity Plus: hDFCGF Assay for Matrix Metallopeptidase 1 (MMP1) Biomarker Activity (AID 2283064); conditions: primary human foreskin fibroblasts; actives raise or lower the signal
Summary of the method: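 MMP1 levels quantified by ELISA 24 h after dosing human dermal fibroblast cultures, with parallel SRB total-protein staining for overt cytotoxicity. Data fitted in both directions against DMSO baseline.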

Measured: AC50

E-selectin (Homo sapiens), sequence (P16581 whole entry, looked up): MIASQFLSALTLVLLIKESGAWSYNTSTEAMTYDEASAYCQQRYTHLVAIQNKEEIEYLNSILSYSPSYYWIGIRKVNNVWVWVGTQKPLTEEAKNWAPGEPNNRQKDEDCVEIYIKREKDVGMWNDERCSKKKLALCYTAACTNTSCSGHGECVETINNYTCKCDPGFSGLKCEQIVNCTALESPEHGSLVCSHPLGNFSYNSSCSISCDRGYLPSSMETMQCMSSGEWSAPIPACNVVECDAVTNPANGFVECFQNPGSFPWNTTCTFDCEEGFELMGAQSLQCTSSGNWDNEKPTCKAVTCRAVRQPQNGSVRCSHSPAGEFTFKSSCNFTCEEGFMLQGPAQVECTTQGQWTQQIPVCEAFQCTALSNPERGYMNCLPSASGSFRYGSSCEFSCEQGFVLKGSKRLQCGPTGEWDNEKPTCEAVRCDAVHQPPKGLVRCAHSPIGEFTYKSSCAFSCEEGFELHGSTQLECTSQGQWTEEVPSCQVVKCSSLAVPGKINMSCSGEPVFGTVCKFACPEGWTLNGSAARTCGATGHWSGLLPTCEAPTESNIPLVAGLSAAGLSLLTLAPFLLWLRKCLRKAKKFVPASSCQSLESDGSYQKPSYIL

c1ccc(C(O[C@@H]2CCCN(CCc3ccc4c(c3)OCO4)C2)c2ccccc2)cc1
inactive: [2] | [3] | [6] | [7] | [8] | [9] | [11] | [12] | [14] | [15]
active: [1] 29 µM | [4] 8.8 µM | [5] 20 µM | [10] 3.97 µM | [13] 32.2 µM | CD40, CD40 (gene 958) 29.1 µM | [16] 20 µM | [17] 26.3 µM | [18] 12.5 µM

C=CCc1cc(S(=O)(=O)c2ccc(O)c(CC=C)c2)ccc1O
active: [1] 14.8 µM | [2] 26.4 µM | [3] 30.7 µM | [19] 31 µM | [4] 15 µM | [5] 10.2 µM | [6] 23.7 µM | [7] 13.8 µM | [8] 26.5 µM | [9] 30 µM | [10] 17.3 µM | [12] 24.4 µM | [13] 10.3 µM | [14] 30.4 µM | CD40, CD40 (gene 958) 11.7 µM | [15] 29.2 µM | [16] 16.2 µM | [17] 14.7 µM | [18] 30.6 µM
inactive: [11]

COc1cc(C(C)C)c2c(c1)S(=O)(=O)N(COc1cc(=O)n3cccc(OCCN4CCCCC4)c3n1)C2=O
active: [1] 8.05 µM | [3] 5.41 µM | [19] 1.3 µM | [4] 2.72 µM | [5] 6.38 µM | [7] 7.22 µM | [9] 5 µM | [12] 2.78 µM | [13] 7.75 µM | CD40, CD40 (gene 958) 6.39 µM | [15] 8.03 µM
inactive: [2] | [6] | [8] | [10] | [11] | [14] | [16] | [17] | [18]

CC(C)CC(C)O (stereo unspecified)
inactive: [1] | [2] | [3] | [19] | [4] | [5] | [6] | [7] | [8] | [9] | [10] | [11] | [12] | [13] | [14] | CD40, CD40 (gene 958) | [15] | [16] | [17] | [18]

CC1(C)C(=O)N(Cl)C(=O)N1Cl
inactive: [1] | [2] | [3] | [4] | [5] | [6] | [7] | [8] | [9] | [10] | [11] | [12] | [13] | [14] | CD40, CD40 (gene 958) | [15] | [16] | [17] | [18]

FC(F)(F)COC(OCC(F)(F)F)OCC(F)(F)F
inactive: [1] | [2] | [3] | [19] | [4] | [5] | [6] | [7] | [8] | [9] | [10] | [12] | [13] | [14] | CD40, CD40 (gene 958) | [15] | [16] | [17] | [18]

CCCCCCCCCCCCCCO
active: [1] 30.2 µM | [3] 10.8 µM | [4] 20 µM | [5] 27 µM | CD40, CD40 (gene 958) 36.6 µM | [16] 34 µM | [17] 30.7 µM | [18] 30.2 µM
inactive: [2] | [19] | [6] | [7] | [8] | [9] | [10] | [11] | [12] | [13] | [14]
